From the supplement of paper PMC3545927
Some of the results follow. No count for the full screen is at hand.

B1: HC1572 (peptide)
chain: CATPVNSWLGAGNASASA
B2: HC963 (peptide)
chain: CADQMWKCLIAGNASASA
B3: HC2383 (peptide)
chain: CAEVPCHRASAGNASASA
B4: HC1527 (peptide)
chain: CAMLVCGDDLAGNASASA
B5: FS-3171 (peptide)
chain: CARSKRSTLLAGNASASA
B6: FS-3264 (peptide)
chain: CARSKRLMKRAGNASASA
B7: FS-2354 (peptide)
chain: CARMKRDTSLAGNASASA
B8: FS-2524 (peptide)
chain: CARSKRLLSDAGNASASA
B9: HC674 (peptide)
chain: CAAPITAYAQAGNASASA
B10: FS-2406 (peptide)
chain: CARVRRHSDPAGNASASA
B11: FS-2028 (peptide)
chain: CARIARVVLQAGNASASA
B12: FS-3121 (peptide)
chain: CARVPRKVQPAGNASASA
B13: FS-2536 (peptide)
chain: CARVRRAVLPAGNASASA
B14: FS-2108 (peptide)
chain: CARVRRRGSPAGNASASA
B15: HC909 (peptide)
chain: CAGIYRFVAPAGNASASA
B16: FS-1801 (peptide)
chain: CARVPRTVLPAGNASASA
B17: HC495 (peptide)
chain: CATTQWQVLPAGNASASA
B18: FS-2583 (peptide)
chain: CARQGRGSDPAGNASASA
B19: FS-2683 (peptide)
chain: CARIARFVLPAGNASASA
B20: HC1309 (peptide)
chain: CALVETWKKPAGNASASA
B21: HC1163 (peptide)
chain: CAGIPFVSCQAGNASASA
B22: HC2438 (peptide)
chain: CATREVPCHRAGNASASA
B23: HC1662 (peptide)
chain: CAVGIYLLPNAGNASASA
B24: TR6 (peptide)
chain: CALGIRSFRNAGNASASA
B25: FS-1357 (peptide)
chain: CALINVRKRNAGNASASA
B26: FS-340 (peptide)
chain: CAKGGRRSRNAGNASASA
B27: HC216 (peptide)
chain: CADPRRRSRNAGNASASA
B28: HC1446 (peptide)
chain: CAKGGRKPARAGNASASA
B29: FS-1356 (peptide)
chain: CALGGRRKRNAGNASASA
B30: HC1452 (peptide)
chain: CAPDLGVRVCAGNASASA
B31: FS-1892 (peptide)
chain: CARFRRDLVKAGNASASA
B32: FS-2490 (peptide)
chain: CARFRREVEKAGNASASA
B33: FS-2013 (peptide)
chain: CARFDRSVEKAGNASASA
B34: FS-2386 (peptide)
chain: CARVFRQVEKAGNASASA
B35: FS-3220 (peptide)
chain: CARFDRSSGPAGNASASA
B36: FS-3006 (peptide)
chain: CARNIRSGVHAGNASASA
B37: HC2261 (peptide)
chain: CAEVVTSTWNAGNASASA
B38: HC570 (peptide)
chain: CAGGVVLVGLAGNASASA
B39: FS-769 (peptide)
chain: CAFLTRLRRPAGNASASA
B40: FS-1364 (peptide)
chain: CALPSRETRYAGNASASA
B41: FS-1572 (peptide)
chain: CASRGRLRRLAGNASASA
B42: FS-895 (peptide)
chain: CAWQRRLRRLAGNASASA
B43: FS-1118 (peptide)
chain: CAEPRRQRRLAGNASASA
B44: FS-55 (peptide)
chain: CALPSRLRRMAGNASASA
B45: FS-424 (peptide)
chain: CAGDSRQRRLAGNASASA

Biological target: furin, P09958
Test: furin cleavage Z-score vs untreated control; higher = more cleavage, active = 3.5 or more, inactive = 1 or less, 8 variable residues between constant flanks
Summary of the method: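 To give the cleavage Z-score, log read counts were set against furin-free reactions, lowess-adjusted and scaled by median absolute deviation. These counts came from PCR adapter-tagged, sequenced DNA released when purified furin cut 8-mer peptides fused to a cDNA oligonucleotide and held on magnetic beads by their N-terminus. Digests were 0.01 ml, 1:10 enzyme:substrate, in 50 mM HEPES pH 7.5 with CaCl2 and NaCl, for 7.5, 15 or 30 min.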

Sequence of furin, P09958 (P09958 whole entry): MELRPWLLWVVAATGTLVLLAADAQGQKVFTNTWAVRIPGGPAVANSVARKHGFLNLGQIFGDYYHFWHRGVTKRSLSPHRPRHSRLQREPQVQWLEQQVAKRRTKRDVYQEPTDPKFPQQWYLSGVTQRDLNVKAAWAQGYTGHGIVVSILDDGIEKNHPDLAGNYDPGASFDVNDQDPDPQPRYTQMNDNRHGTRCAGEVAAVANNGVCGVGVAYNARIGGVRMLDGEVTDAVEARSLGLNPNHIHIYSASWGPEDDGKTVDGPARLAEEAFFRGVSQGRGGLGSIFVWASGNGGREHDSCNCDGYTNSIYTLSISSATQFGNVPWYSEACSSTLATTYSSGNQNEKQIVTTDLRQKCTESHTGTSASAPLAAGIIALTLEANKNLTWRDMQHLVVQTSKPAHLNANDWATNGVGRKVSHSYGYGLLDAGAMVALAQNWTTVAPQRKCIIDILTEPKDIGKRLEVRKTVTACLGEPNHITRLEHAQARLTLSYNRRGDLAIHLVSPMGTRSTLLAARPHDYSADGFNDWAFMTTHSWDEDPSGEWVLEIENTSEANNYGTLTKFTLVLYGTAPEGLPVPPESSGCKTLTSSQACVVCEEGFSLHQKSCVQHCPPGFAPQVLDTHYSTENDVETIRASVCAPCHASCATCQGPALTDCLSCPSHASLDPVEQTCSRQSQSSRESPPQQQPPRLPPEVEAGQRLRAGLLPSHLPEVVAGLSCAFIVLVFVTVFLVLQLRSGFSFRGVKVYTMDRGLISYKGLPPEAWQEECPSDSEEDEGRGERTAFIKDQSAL

Row | Sequence | furin cleavage Z-score (7.5 min) | furin cleavage Z-score (15 min) | furin cleavage Z-score (30 min)
1 | B1 | -0.962 (inactive) | 0.658 (inactive) | -0.136 (inactive)
2 | B2 | -0.00547 (inactive) | 0.512 (inactive) | 0.111 (inactive)
3 | B3 | -0.108 (inactive) | 1.91 | 1.32
4 | B4 | -1.47 (inactive) | -2.12 (inactive) | -1.71 (inactive)
5 | B5 | 6.63 (active) | 9.65 (active) | 8.72 (active)
6 | B6 | 7.59 (active) | 8.33 (active) | 6.04 (active)
7 | B7 | 12.7 (active) | 14.2 (active) | 10.6 (active)
8 | B8 | 1.69 | 0.376 (inactive) | 1.96
9 | B9 | -1.65 (inactive) | -1.79 (inactive) | -0.691 (inactive)
10 | B10 | 10.2 (active) | 8.54 (active) | 6.84 (active)
11 | B11 | -0.514 (inactive) | -0.914 (inactive) | 1.2
12 | B12 | -0.302 (inactive) | 1.08 | 0.984 (inactive)
13 | B13 | 8.16 (active) | 9.49 (active) | 9.52 (active)
14 | B14 | -0.273 (inactive) | 2.05 | 2
15 | B15 | -1.23 (inactive) | -0.739 (inactive) | -0.847 (inactive)
16 | B16 | 1.52 | 0.946 (inactive) | 3.87 (active)
17 | B17 | -0.0417 (inactive) | 1.36 | 0.907 (inactive)
18 | B18 | -1.86 (inactive) | -0.176 (inactive) | 0.17 (inactive)
19 | B19 | 2.58 | 2.47 | 6.22 (active)
20 | B20 | 0.819 (inactive) | 0.268 (inactive) | -0.773 (inactive)
21 | B21 | -0.0749 (inactive) | 0.44 (inactive) | -1.36 (inactive)
22 | B22 | 0.921 (inactive) | 2.06 | 2.03
23 | B23 | 0.402 (inactive) | 0.33 (inactive) | -0.482 (inactive)

Row | Sequence | furin cleavage Z-score (7.5 min) | furin cleavage Z-score (15 min) | furin cleavage Z-score (30 min)
24 | B24 | 1.49 | 1.8 | -0.165 (inactive)
25 | B25 | 0.912 (inactive) | 2.51 | 1.58
26 | B26 | 4.05 (active) | 5.15 (active) | 6.68 (active)
27 | B27 | 4.59 (active) | 5.65 (active) | 5.55 (active)
28 | B28 | -0.269 (inactive) | -0.328 (inactive) | -1.51 (inactive)
29 | B29 | 11.1 (active) | 12.5 (active) | 7.53 (active)
30 | B30 | -1.67 (inactive) | -0.653 (inactive) | -0.786 (inactive)
31 | B31 | 3.6 (active) | 6.06 (active) | 7.08 (active)
32 | B32 | 9.16 (active) | 8.26 (active) | 9.23 (active)
33 | B33 | 2.17 | 0.744 (inactive) | 3.51 (active)
34 | B34 | -1.6 (inactive) | -2.06 (inactive) | -1.6 (inactive)
35 | B35 | -0.295 (inactive) | 1.66 | 0.428 (inactive)
36 | B36 | -0.391 (inactive) | -0.599 (inactive) | -0.61 (inactive)
37 | B37 | -0.954 (inactive) | 1.01 | 0.548 (inactive)
38 | B38 | -0.221 (inactive) | 0.261 (inactive) | -0.661 (inactive)
39 | B39 | -0.966 (inactive) | -0.023 (inactive) | 0.341 (inactive)
40 | B40 | 2.17 | 1.29 | -0.268 (inactive)
41 | B41 | 4.39 (active) | 6.32 (active) | 6.52 (active)
42 | B42 | 3.85 (active) | 5.94 (active) | 6.13 (active)
43 | B43 | 3.93 (active) | 4.47 (active) | 4.27 (active)
44 | B44 | 9.43 (active) | 11.4 (active) | 8.99 (active)
45 | B45 | -0.0244 (inactive) | 0.999 (inactive) | 0.163 (inactive)
